# Results from PubChem BioAssay AID372 (MTDP, 2006).
# The whole screen tested about 100,000 compounds, of which about 770 (0.77%) were called active. This excerpt belongs to a sample that is enriched for actives. A number with no mark means an inactive call. Rule as the data show it: active = inhibition above about 50%; inactive = the rest.
# Molecular target: Gag-Pol polyprotein (Human immunodeficiency virus type 1 group M subtype B (isolate HXB2)) (UniProt P04585)
# Assay: RNase H inhibition, HIV 1 Gag Pol polyprotein, FRET biochemical assay, screening (AID 372)
# Conditions: HIV-1 RT RNase H, FRET RNA/DNA substrate fluorescence; at 10 µM; stronger effect = higher value
row,SMILES,inhibition
1,Cc1ccc2[nH]c(=O)c(C(=O)/C=C/c3ccccc3Cl)c(-c3ccccc3)c2c1,55% (active)
2,O=C(O/N=C/c1ccc([N+](=O)[O-])cc1)c1cccs1,1%
3,O=C(Nc1ccc2oc(-c3cc(Br)ccc3Cl)nc2c1)c1ccccc1,29%
4,COc1ccc(N2C(=O)C(=O)/C(=C(\O)c3ccc([N+](=O)[O-])cc3)C2c2ccc(Br)cc2)cc1 (configuration not stated),4%
5,COc1cccc2c1NC(c1ccc(F)cc1)C1CC=CC21 (configuration not stated),35%
6,Cc1ccc(NC(=S)NC(=O)/C=C/c2ccccc2)cc1Cl,51% (active)
7,COc1cc(Br)cc2c1OC1(C=C2)c2ccccc2-c2ccccc2N1C (configuration not stated),50% (active)
8,O=C1NC(=O)C(=Cc2cn(-c3ccccc3)nc2-c2ccc(Cl)cc2)C(=O)N1,41%
9,CCOc1ccc2ccc(OCC)c(/C=C3/C(=O)NC(=O)N(Cc4ccco4)C3=O)c2c1,26%
10,Fc1ccccc1OCCn1ccnc1,7%
11,O=C(Nc1ccc2nn(-c3cccc([N+](=O)[O-])c3)nc2c1)c1ccccc1,22%
12,Cc1ccc(S(=O)(=O)Nc2cc(C)c(O)c(S(=O)(=O)c3ccc(C)cc3)c2)cc1,18%
13,Cc1ccc(-c2cc(=O)c3cc(C)ccc3o2)cc1,11%
14,Cc1oc(C(C)(C)C)cc1C(=O)Nc1cccc(O)c1,1%
15,O=C(CSc1nc2ccc(N3C(=O)c4ccccc4C3=O)cc2s1)Nc1ccc(Br)cc1,28%
16,Cc1ccc(Cc2cnc(NC(=O)c3ccc(Br)cc3)s2)cc1,0%
17,CCCOC(=O)C1=C(C)NC(=O)NC1c1cccc2ccccc12 (configuration not stated),4%
18,CC(=O)NC(NC(=S)Nc1sc2c(c1C#N)CCCC2)C(Cl)(Cl)Cl (configuration not stated),20%
19,c1ccc(N2N=C(c3cccs3)CC2c2cccs2)cc1 (configuration not stated),6%
20,Cn1cccc1/C=C1/C(=O)NC(=S)N(c2cccc(Cl)c2)C1=O,31%
21,Cc1sc2nc(SCC(N)=O)[nH]c(=O)c2c1C,0%

row,SMILES,inhibition
1,COc1cccc(NC(=O)c2ccc(C(C)(C)C)cc2)c1,11%
2,Cc1ccc(C(=O)O)cc1NC(=O)C1CC=CCC1C(=O)O (configuration not stated),10%
3,CN1C(=O)C(=Cc2ccc(I)o2)C(=O)N(C)C1=S,21%
4,COc1ccc(/C=C2\SC(=O)N(c3c(C)n(C)n(-c4ccccc4)c3=O)C2=O)cc1,0%
5,Oc1c(Br)cc(/C=N/Nc2nc(N3CCCCC3)nc(N3CCCCC3)n2)c(O)c1Br,29%
6,O=C(Nc1cccc(Cl)c1)OCCOc1ccccc1,48%
7,COc1ccc(OC)c(N(CC(=O)Nc2ccccc2F)S(C)(=O)=O)c1,8%
8,Cn1c(O)c(N=NC(=O)C2COc3cc4ccccc4cc3O2)c2ccccc21 (configuration not stated),50% (active)
9,O=C(N/N=C/c1cc([N+](=O)[O-])ccc1O)c1ccc(O)c(O)c1,35%
10,O=C(Sc1nnnn1-c1ccccc1)c1ccccc1Br,0%
11,CC1(C)C(c2ccccc2)=[N+]([O-])C2(CCCCC/C2=N\NC(N)=O)N1O (configuration not stated),0%
12,COc1ccc(C2CC(=O)C3=C(C2)NC(C)=C(C(=O)OCC(C)C)C3c2cc3c(cc2Cl)OCO3)cc1 (configuration not stated),10%
13,CCCCc1ccc(/C(C)=N/Nc2cc(-n3cc(C)cn3)ncn2)cc1,0%
14,CCN(CC)C(=O)CSc1nc(-c2ccccc2)c(-c2ccccc2)o1,15%
15,O=C(CSc1nc2ccccc2s1)NC1CCCCC1,0%
16,N#C/C(=C/c1cccc2ccccc12)c1ccc([N+](=O)[O-])cc1,36%
17,O=C(Nc1nnc(CSCc2ccccc2)s1)Nc1ccc(Cl)cc1Cl,39%
18,COc1ccc(CCNC(=O)COc2ccc(Cl)cc2Br)cc1OC,54% (active)
19,COc1ccc([N+](=O)[O-])cc1N1C(=O)C=CC1=O,4%
20,Cc1cc(Cl)ccc1OC(C)C(=O)N1CCN(c2cccc(Cl)c2)CC1 (configuration not stated),10%
21,COc1cccc(N=Cc2c(O)ccc3ccccc23)c1,13%

row,SMILES,inhibition
1,COC(=O)c1ccccc1NS(=O)(=O)c1ccc(NC(C)=O)cc1,4%
2,O=C1/C(=C\c2ccc(O)cc2)SC(=S)N1c1ccc(F)cc1,37%
3,O=C(Nc1nc2ccc3ccccc3c2s1)c1ccc(Cl)cc1,54% (active)
4,CC(=O)Nc1ccc(N=Cc2cccc(C)c2)cc1,4%
5,O=C(COc1ccc(Br)cc1)Nc1ccc(F)cc1F,0%
6,Cc1nc2n(CC(=O)N3CCOCC3)c3ccccc3n2n1,1%
7,CCCCCCCNC1CC(=O)N(c2ccc(OCCC)cc2)C1=O (configuration not stated),6%
8,CCOC(=O)c1c(NC(=O)CSc2nccn2C)sc2c1CCCC2,0%
9,CCc1ccc(-c2nc(-c3ccccn3)no2)cc1,15%
10,COc1cc(/C=C(\C#N)c2nc3ccccc3s2)cc(OC)c1O,54% (active)
11,O=C(Nc1ccc(F)cc1F)c1sc2ccccc2c1Cl,16%
12,O=C(N/N=C/c1ccc2ccccc2c1)c1ccccc1O,14%
13,CCN(CC)C(=O)C1CN(S(=O)(=O)c2ccccc2)CCN1S(=O)(=O)c1ccccc1 (configuration not stated),54% (active)
14,O=C(Nc1ccc2oc(-c3ccccc3)nc2c1)c1ccc2ccccc2c1,19%
15,Cc1ccccc1CNC(=O)c1ccc(N(C)S(=O)(=O)c2ccccc2)cc1,0%
16,O=C1NN(c2ccc(I)cc2)C(=O)/C1=C\c1ccc(F)cc1,0%
17,COc1ccc(C(=O)NC(NC(=S)Nc2sc3c(c2C(N)=O)CCCC3)C(Cl)(Cl)Cl)cc1 (configuration not stated),11%
18,COc1ccc(OCCCOc2ccccc2Br)cc1,12%
19,NC(=O)c1c(/N=C/c2cc(Cl)cc(Cl)c2O)sc2c1CCCC2,11%
20,COc1ccc(C(=O)Nc2ccc(S(=O)(=O)Nc3ncccn3)cc2)cc1OC,0%
